Experimental data reported in the supplement of paper PMC6805474.
Unmarked numbers belong to inactive results.

tested on: Schistosoma mansoni schistosomula (Liberian); assay: drug effect (1 - score/DMSO control score) (fraction); higher = more antischistosomal effect, active = 0.5 or more; extreme values may be limits of the assay; conditions: 48 h; 10 µM
In short: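 Drug effect was calculated by comparing the mean score of the test wells with the mean score of the DMSO wells, and any negative value was set to zero. Duplicate wells of 50 Liberian-strain S. mansoni schistosomula, mechanically transformed from cercariae and pre-incubated at least 12 h, received 10 µM compound in Medium 199 with 5% FCS at 37 °C, 5% CO2, with 0.1% DMSO in the comparison wells. Visual scoring at 10× took place at 24, 48 and 72 h on a quarter-point scale from 3 (normal) to 0 (dead), and a plate counted only if its DMSO wells averaged at least 2.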

Compound	drug effect
CC1CCCCN1C(=O)NCCc1coc(-c2ccc(F)cc2)n1 (centres undefined)	0.25
COc1ccc(S(=O)(=O)Nc2ccc(CN3CCN(C(=O)c4cccc(C#N)c4)CC3)cc2)cc1	0.111
Cc1cc(Cl)c(S(=O)(=O)N2CCCC2)cc1OCC(=O)NC1CCCCC1	0.189
COc1cccc(CC(=O)N2CCC(n3c(C)nc4ccc(F)cc43)CC2)c1	0.405
COc1cc(C2=NCCN2)ccc1-c1cn(-c2cccc(C3=NCCN3)c2)nn1	0.297
O=C(Nc1cccc(Cl)c1)c1cnc(N2CCN(c3ccncc3)CC2)c(Cl)c1	0.946 (active)
CC[C@@H]([C@H](C)O)n1ncn(-c2ccc(N3CCN(c4ccc(OC[C@@H]5CO[C@@](Cn6cncn6)(c6ccc(F)cc6F)C5)cc4)CC3)cc2)c1=O	0.243
NC(=O)c1cc(Br)ccc1OCCOc1ccccc1	< 0
Cc1noc(C)c1C(=O)N1CCCC(c2[nH]c3c(C)cccc3c2-c2ccncc2)C1 (centres undefined)	0.5 (active)
Cc1cc(Nc2ccncc2)n2nc(C)c(-c3ccccc3Cl)c2n1	0.135
Nc1ncnc2c1ncn2[C@@H]1O[C@H](COS(=O)(=O)NC(=O)c2ccccc2O)[C@@H](O)[C@H]1O	0.111
CC(C)C(NC(=O)Cc1cccc2ccccc12)C(=O)Nc1cccc(C#N)c1 (centres undefined)	0.222
C[C@H]1COc2c(N3CCN(C)CC3)c(F)cc3c(=O)c(C(=O)O)cn1c23	0.05
O=C(c1cc2ccccc2o1)N1CCN(Cc2ccc3c(c2)OCO3)CC1	0.15
